Inconclusive results are not listed. Some structures have more than one record in an assay (separate samples or runs), and their calls can disagree. The source made the active and inactive calls. Unless noted, calls follow the shape of the full dose curve.
Columns and labels:
[1] = Nuclear factor erythroid 2-related factor 2/antioxidant responsive element (Nrf2/ARE) small molecule agonists: qHTS cell viability counter screen in human keratinocytes (AID 1919968; active = well fitted cell-killing curve with a large enough effect in the repeat runs; also: nearly all actives have a fitted effect of over 55% in size; also: potency is read from the fitted curve at half-maximal effect)
Procedure, shortened: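 KeratinoSens cells (HaCaT keratinocytes stably carrying an ARE-luciferase reporter) were seeded at 1,500 cells/well and rested 5 h at 37 C/5% CO2. They were then exposed to compounds in DMSO for 23 h. Viability was read by CellTiter-Fluor fluorescence after 1 h.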

[2] = Nuclear factor erythroid 2-related factor 2/antioxidant responsive element (Nrf2/ARE) small molecule agonists: luciferase reporter gene qHTS assay in human keratinocytes (AID 1919969); also: nearly all actives have a fitted effect of over 35% in size
[3] = molecular target: Gonadotropin-releasing hormone receptor (Homo sapiens) (UniProt P30968); assay: Human gonadotropin-releasing hormone receptor (GnRHR) small molecule agonists, calcium flux assay in GnRHR-HEK293 cells (AID 1920063); also: nearly all actives have a fitted effect of over 35% in size
Chain of Gonadotropin-releasing hormone receptor (Homo sapiens) (P30968 whole entry, looked up): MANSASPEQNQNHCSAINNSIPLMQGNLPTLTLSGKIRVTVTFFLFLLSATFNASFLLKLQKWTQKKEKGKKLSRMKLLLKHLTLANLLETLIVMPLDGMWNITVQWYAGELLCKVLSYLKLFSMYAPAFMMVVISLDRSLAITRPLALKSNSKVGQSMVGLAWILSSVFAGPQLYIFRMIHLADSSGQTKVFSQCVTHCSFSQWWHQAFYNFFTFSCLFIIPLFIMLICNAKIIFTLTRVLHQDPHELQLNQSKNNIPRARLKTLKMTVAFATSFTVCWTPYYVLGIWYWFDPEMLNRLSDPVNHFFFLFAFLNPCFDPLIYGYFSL
Procedure, shortened: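 HEK293 cells stably expressing human GnRHR were plated 18 h at 37 °C, loaded with calcium dye 1 h at 37 °C, then given compound in agonist mode; fluorescence (Ex/Em 480/540) read kinetically for 3 min at 1 s intervals.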

[4] = p53 small molecule agonists, cell-based qHTS assay with human liver microsomes (AID 1963577);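 also: p53 response element beta-lactamase reporter cells with liver microsomes plus NADPH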
Procedure, shortened: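 Steps: plate p53RE-bla cells, incubate 5 h at 37 C; add compound in DMSO; add microsomes (0.5 mg/mL final) and NADPH (0.5 mg/mL final); incubate 16 h at 37 C; add LiveBLAzer, 2 h RT; read fluorescence.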

[5] = p53 small molecule agonists, cell-based qHTS assay with rat liver microsomes (AID 1963578)
Procedure, shortened: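 Metabolic activation is supplied by rat liver microsomes with NADPH (each 0.5 mg/mL final). p53RE-bla cells incubate with compound 16 h at 37 C; reporter activity is measured by LiveBLAzer fluorescence.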

[6] = p53 small molecule agonists, cell-based qHTS assay with human liver microsomes: qHTS cell viability counter screen (AID 1963579); also: nearly all actives have a fitted effect of over 45% in size; also: potency is read from the fitted curve at half-maximal effect
Procedure, shortened: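 After the 460/530 nm beta-lactamase read, CellTiter-Glo was added to the same wells and luminescence measured after 30 min at room temperature, giving viability of p53RE-bla cells treated 16 h with compounds plus microsomes and NADPH.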

[7] = p53 small molecule agonists, cell-based qHTS assay with rat liver microsomes: qHTS cell viability counter screen (AID 1963580); also: nearly all actives have a fitted effect of over 45% in size
Procedure, shortened: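 p53RE-bla HCT-116 cells (4,000/well) rested 5 h at 37 C, then given Tox21 compounds in DMSO with rat liver microsomes (0.5 mg/mL final) plus NADPH (0.5 mg/mL final) for 16 h at 37 C. Viability read by CellTiter-Glo luminescence after 30 min at room temperature.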

[8] = p53 small molecule agonists, cell-based qHTS assay: qHTS cell viability counter screen (AID 1963581); also: nearly all actives have a fitted effect of over 45% in size
Procedure, shortened: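 p53RE-bla HCT-116 cells were exposed to compounds for 16 h at 37 C; after the beta-lactamase FRET read in the same wells, CellTiter-Glo was added and luminescence (intracellular ATP) read after 30 min at room temperature.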

[9] = p53 small molecule agonists, cell-based qHTS assay (AID 1963582; active = well fitted activation curve with a large enough effect in the signal ratio in the repeat runs, not every such curve was filed as active; the % refers to the signal ratio)
Procedure, shortened: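 p53RE-bla beta-lactamase reporter cells rested 5 h at 37 C/5% CO2, then received compounds in DMSO by pin transfer and were incubated 16 h at 37 C. LiveBLAzer B/G FRET substrate was loaded for 2 h at room temperature before fluorescence reading.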

[10] = molecular target: 5-hydroxytryptamine receptor 2A (Homo sapiens) (UniProt P28223); assay: 5-hydroxytryptamine receptor 2A (HTR2A) small molecule antagonists, cell-based qHTS assay (AID 1963586); also: nearly all actives have a fitted effect of over 45% in size; also: potency is read from the fitted curve at half-maximal effect
Chain of 5-hydroxytryptamine receptor 2A (Homo sapiens) (P28223 whole entry, looked up): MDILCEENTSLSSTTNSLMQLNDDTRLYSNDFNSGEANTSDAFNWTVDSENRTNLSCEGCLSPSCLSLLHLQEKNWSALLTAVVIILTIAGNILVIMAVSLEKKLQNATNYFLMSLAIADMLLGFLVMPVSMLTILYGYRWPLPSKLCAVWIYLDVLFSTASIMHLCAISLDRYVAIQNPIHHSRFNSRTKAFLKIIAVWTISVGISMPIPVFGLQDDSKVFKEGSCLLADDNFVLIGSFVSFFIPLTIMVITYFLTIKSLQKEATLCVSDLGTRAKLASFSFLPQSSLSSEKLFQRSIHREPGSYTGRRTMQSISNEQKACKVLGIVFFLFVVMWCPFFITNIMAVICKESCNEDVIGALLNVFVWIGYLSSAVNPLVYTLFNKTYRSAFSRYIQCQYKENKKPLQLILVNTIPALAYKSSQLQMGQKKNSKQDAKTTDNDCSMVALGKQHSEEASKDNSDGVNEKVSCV
Procedure, shortened: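 Antagonist-mode intracellular calcium assay: DOI (4 nM) added after 5 min compound pre-incubation at room temperature to dye-loaded HTR2A-CHO cells. Fluorescence followed for 3 min, sampled every second.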

[11] = molecular target: 5-hydroxytryptamine receptor 2A (Homo sapiens) (UniProt P28223); assay: 5-hydroxytryptamine receptor 2A (HTR2A) small molecule agonists, cell-based qHTS assay (AID 1963587); also: nearly all actives have a fitted effect of over 30% in size
Procedure, shortened: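 HTR2A-CHO cells, plated 18 h at 37 C/5% CO2, dye-loaded 1 h at 37 C; compounds in DMSO added by pin tool (agonist mode). Intracellular calcium flux read as kinetic fluorescence on FDSS over 2 min at 1 s intervals.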

[12] = molecular target: Muscarinic acetylcholine receptor M1 (Homo sapiens) (UniProt P11229); assay: Cholinergic receptor muscarinic 1 (CHRM1) small molecule agonists, cell-based qHTS assay (AID 1963589); also: nearly all actives have a fitted effect of over 35% in size
Chain of Muscarinic acetylcholine receptor M1 (Homo sapiens) (P11229 whole entry, looked up): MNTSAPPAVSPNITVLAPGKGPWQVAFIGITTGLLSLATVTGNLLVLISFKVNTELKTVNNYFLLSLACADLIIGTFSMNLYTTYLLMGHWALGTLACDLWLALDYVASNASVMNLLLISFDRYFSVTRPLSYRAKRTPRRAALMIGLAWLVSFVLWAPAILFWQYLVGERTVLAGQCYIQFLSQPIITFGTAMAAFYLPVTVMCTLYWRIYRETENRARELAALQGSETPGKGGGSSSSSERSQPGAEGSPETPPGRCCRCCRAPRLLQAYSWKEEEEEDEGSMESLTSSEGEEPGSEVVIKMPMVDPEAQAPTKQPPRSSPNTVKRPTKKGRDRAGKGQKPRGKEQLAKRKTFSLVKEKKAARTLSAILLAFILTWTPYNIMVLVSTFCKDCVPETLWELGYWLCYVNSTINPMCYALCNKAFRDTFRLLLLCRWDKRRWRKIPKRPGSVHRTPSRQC
Procedure, shortened: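 CHO cells stably expressing human CHRM1, seeded 18 h at 37 C/5% CO2, dye-loaded 1 h at 37 C, then given compound in agonist mode; intracellular calcium fluorescence read kinetically at 1 s intervals. Fifteen concentrations, three independent runs.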

[13] = cAMP Responsive Elements (CRE) small molecule agonists, cell-based qHTS assay (AID 1963590)
Procedure, shortened: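 CRE-bla HEK 293T cells in DMEM with 10% dialyzed FBS, NEAA, pyruvate and 25 mM HEPES were plated 18 h at 37 C/5% CO2, then exposed to compounds in DMSO for 3 h before LiveBLAzer B/G FRET substrate addition.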

[14] = cAMP Responsive Elements (CRE) small molecule antagonists, cell-based qHTS assay (AID 1963591; active = well fitted inhibition curve with a large enough effect in the signal ratio in the repeat runs, not every such curve was filed as active; the % refers to the signal ratio)
Procedure, shortened: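 CRE-bla HEK293T cells were plated 18 h at 37 °C/5% CO2, pinned with compound in DMSO, then stimulated with NKH477 at 0.25 uM final for 3 h. LiveBLAzer B/G FRET substrate was added and plates incubated 2 h at room temperature.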

[15] = molecular target: Beta-2 adrenergic receptor (Homo sapiens) (UniProt P07550); assay: Adrenergic beta2 receptor (ADRB2) small molecule antagonists, cell-based qHTS assay (AID 1963592); also: series mostly up to about 92 µM; nearly all actives have a fitted effect of over 50% in size
Chain of Beta-2 adrenergic receptor (Homo sapiens) (P07550 whole entry, looked up): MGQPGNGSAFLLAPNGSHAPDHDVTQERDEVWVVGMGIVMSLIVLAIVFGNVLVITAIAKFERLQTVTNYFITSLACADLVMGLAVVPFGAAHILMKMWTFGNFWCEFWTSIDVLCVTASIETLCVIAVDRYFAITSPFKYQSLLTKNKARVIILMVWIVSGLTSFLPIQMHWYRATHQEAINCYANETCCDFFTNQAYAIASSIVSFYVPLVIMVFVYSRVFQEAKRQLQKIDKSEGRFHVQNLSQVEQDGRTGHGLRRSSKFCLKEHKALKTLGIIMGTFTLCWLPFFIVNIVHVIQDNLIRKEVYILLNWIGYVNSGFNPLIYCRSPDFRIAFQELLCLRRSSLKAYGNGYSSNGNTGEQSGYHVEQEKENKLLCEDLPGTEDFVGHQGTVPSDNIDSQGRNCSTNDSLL
Procedure, shortened: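 Cells (CHO, stable ADRB2 overexpression) incubated 18-20hr at 37C; compounds added from DMSO; agonist mix (1nM isoproterenol, 100uM IBMX, 25uM Ro-20-1724) added; 0.5hr RT; d2-cAMP and anti-cAMP-cryptate added; 1hr RT; 665/615 nm read.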

[16] = molecular target: Beta-2 adrenergic receptor (Homo sapiens) (UniProt P07550); assay: Adrenergic beta2 receptor (ADRB2) small molecule agonists, cell-based qHTS assay (AID 1963593);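 also: CHO cells stably overexpressing human ADRB2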
Procedure, shortened: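 CHO cells stably over-expressing ADRB2 were plated overnight at 37C, then dosed with compounds plus a stimulation mix containing 100uM IBMX and 25uM Ro-20-1724 for 0.5hr at room temperature. cAMP was measured by HTRF competition, 1hr.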

[17] = molecular target: D(2) dopamine receptor (Homo sapiens) (UniProt P14416); assay: Dopamine D2 receptor (DRD2) small molecule agonists, cell-based qHTS assay (AID 1963594); also: nearly all actives have a fitted effect of over 35% in size
Chain of D(2) dopamine receptor (Homo sapiens) (P14416 whole entry, looked up): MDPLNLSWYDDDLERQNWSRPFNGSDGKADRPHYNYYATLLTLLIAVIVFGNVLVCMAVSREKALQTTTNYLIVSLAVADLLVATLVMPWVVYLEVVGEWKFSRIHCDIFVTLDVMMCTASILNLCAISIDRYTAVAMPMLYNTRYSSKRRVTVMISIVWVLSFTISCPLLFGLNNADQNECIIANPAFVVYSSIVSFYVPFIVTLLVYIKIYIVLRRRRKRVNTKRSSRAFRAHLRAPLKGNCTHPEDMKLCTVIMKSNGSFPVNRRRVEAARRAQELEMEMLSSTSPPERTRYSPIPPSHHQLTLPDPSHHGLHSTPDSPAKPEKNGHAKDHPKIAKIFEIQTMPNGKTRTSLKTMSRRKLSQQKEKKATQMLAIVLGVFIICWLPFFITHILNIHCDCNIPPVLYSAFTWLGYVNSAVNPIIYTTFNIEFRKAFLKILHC
Procedure, shortened: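 HEK293 cells stably expressing DRD2 were cultured 24 h at 37 C, then given Ro20-1724 (0.1 mM final) and compounds for 10 min at room temperature. NKH477 (200nM) was then added for 30 min. cAMP was read by HTRF.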

[18] = molecular target: D(2) dopamine receptor (Homo sapiens) (UniProt P14416); assay: Dopamine D2 receptor (DRD2) small molecule antagonists, cell-based qHTS assay (AID 1963595; active = well fitted inhibition curve with a large enough effect in the signal ratio in the repeat runs, with a control signal flat; the % refers to the signal ratio; also: potency is read from the fitted curve at half-maximal effect)
Procedure, shortened: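 DRD2-HEK293; 0.1 mM Ro20-1724; cpd 10 min RT; NKH477 200 nM + quinpirole 12 nM, 30 min RT; HTRF cAMP (cAMP-d2/anti-cAMP cryptate), 665/620 nm ratio after 1 h.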

[19] = molecular target: Muscarinic acetylcholine receptor M1 (Homo sapiens) (UniProt P11229); assay: Cholinergic receptor muscarinic 1 (CHRM1) small molecule antagonists, cell-based qHTS assay (AID 1963588); also: nearly all actives have a fitted effect of over 40% in size; also: potency is read from the fitted curve at half-maximal effect
Procedure, shortened: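 CHRM1-CHO calcium-flux assay, antagonist mode. Cells were seeded 18 h, dye-loaded 1 h at 37 C and given compound for 5 min at RT, then acetylcholine was added at 50nM. FDSS fluorescence was read 3 min; 15 concentrations, three runs.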

Measured: Potency

CCCCCCCCCCCCCCCCC
not listed: [19]
inactive: all other assays above

CN(CC1(C)CCCO1)S(=O)(=O)c1ccc(Cl)c(S(N)(=O)=O)c1 (centres undefined)
not listed: [6] | [11] | [16] | [18]
inactive: all other assays above

O=C1NC(c2ccccc2)(c2ccccc2)C(=O)N1COP(=O)(O)O
not listed: [5]
inactive: all other assays above

IC(I)I
not listed: [16]
inactive: all other assays above

Cc1ccccc1C
active: [19] 1.5 nM
not listed: [15]
inactive: all other assays above

NCCCN1CCN(CCCN)CC1
not listed: [16] | [18]
inactive: all other assays above

CC(C)CCCCCOC(=O)CS
not listed: [10] | [16]
inactive: all other assays above

O=C(CCCN1CCC(O)(c2cccc(C(F)(F)F)c2)CC1)c1ccc(F)cc1
active: [10] 365 nM | [18] 4.2 nM
not listed: [16]
inactive: all other assays above

C=C1C[C@H]2[C@@H]3C=C(C)C4=CC(=O)CC[C@]4(C)[C@H]3CC[C@]2(C)[C@@]1(OC(C)=O)C(C)=O
not listed: [8] | [13] | [14] | [16] | [19]
inactive: all other assays above

CCCc1ccc(N)cc1
not listed: [5] | [6] | [12] | [13]
inactive: all other assays above

C=CCCC
not listed: [12] | [16]
inactive: all other assays above

CCCCCCCCS
not listed: [16]
inactive: all other assays above

C[Si](C)O[Si](C)(C)O[Si](C)(C)O[Si](C)C
not listed: [5] | [11] | [16]
inactive: all other assays above

Cc1ccc(C(=O)c2cc(O)c(O)c([N+](=O)[O-])c2)cc1
45.8 µM (active) and inactive: [6]
active: [1] 30600 nM
not listed: [13] | [14]
inactive: all other assays above

CCCCCCCC/C=C\CCCCCCCC(N)=O
not listed: [13]
inactive: all other assays above
